This passage reports composite z-score and z-score results from PubChem BioAssay.

Structures are written as SMILES. Calls of active or inactive are those of the source.

For assay [1], the system named is PRMT1 (protein arginine N-methyltransferase 1). Description: small molecules binding arginine methyltransferase PRMT1 – biochemical, small-molecule microarray, 635 nm fluorescence, primary screen (AID 1088).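 Further: binding of Prmt1 protein to compounds spotted on small-molecule microarray slides.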 The conditions noted are these: higher = more signal.
The nature of assay [2]: growth effects on S. cerevisiae YJM789 – YJM789 clinical isolate, OD600, 24 h, basal, primary screen (AID 1089).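 Further: growth of clinical yeast isolate S. cerevisiae YJM 789 seeded 1000 cells per well; test concentration not given here.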 The note with it: higher = more signal, called active from +8 up or from −8 down.
A short description of assay [3]: S. pombe growth modifiers, basal conditions – strain 972, OD600, 24 h, no modulator, primary screen (AID 1090).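 Further: basal condition with compound alone and no growth modifier present; test concentration not given here.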 The note with it: S. pombe 972 growth, higher = more signal, called active from +8 up or from −8 down.
Assay [4] in a line: budding yeast growth modifiers under rapamycin – strain BY4716, OD600, 96 h, primary screen (AID 1091). Further: test concentration not given here. The note with it: S. cerevisiae BY4716 + rapamycin, higher = more signal, called active from +8 up or from −8 down.
In assay [5] the target is Torsin-1A-interacting protein 2 (Homo sapiens) (UniProt Q8NFQ8). Description: small molecules binding lysate-expressed LULL1 – cell lysate, human LULL1 lysate, 635/667 nm fluorescence, primary screen (AID 1092).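 Further: probe is lysate of COS7 cells overexpressing human LULL1; score merges per-feature 667 nm fluorescence with signal-to-noise.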 The conditions noted are these: small-molecule microarray, hLULL1 lysate binding, 635 nm fluorescence; higher = more signal.
Assay [6] can be described thus: optical density change of DRC41 E. coli – strain DRC41, OD650, 24 h, E. coli filamentation project, primary screen (AID 1093).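 Further: MC1000 strain lacking acrAB efflux and sulA so SOS filamentation is blocked; test concentration not given here.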 The note with it: E. coli DRC41 growth, higher = more signal, called active from +8 up or from −8 down.
Assay [7] is described as follows: probe aLefty2 binding to arrayed compounds – biochemical, biotinylated probe, 635/667 nm fluorescence, primary screen (AID 1094).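 Further: score merges spot fluorescence near 667 nm with spot signal-to-noise ratio.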 The note with it: small-molecule microarray, higher = more signal.
Assay [8] relates to Noggin (protein binding on small-molecule microarray). The experiment in a line: small molecules binding Noggin protein – biochemical, 635/667 nm fluorescence, primary screen (AID 1095).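 Further: score merges 667 nm feature fluorescence with signal to noise over triplicate slides.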 The conditions noted are these: 635 nm fluorescence, higher = more signal.
Assay [9] addresses Neurogenic locus notch homolog protein 3 (Homo sapiens) (UniProt Q9UM47). Description: small molecules binding NOTCH3 protein – biochemical, 635/667 nm fluorescence, primary screen (AID 1096). The note with it: small-molecule microarray, 635 nm fluorescence, higher = more signal.
Assay [10] can be described thus: probe aEGFR binding to arrayed compounds – biochemical, biotinylated probe, 635/667 nm fluorescence, primary screen (AID 1097).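 Further: probe is a biotinylated anti-EGFR antibody binding compounds printed on slides; score combines fluorescence near 667 nm and signal to noise of each spot.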 The conditions noted are these: small-molecule microarray, higher = more signal.
In assay [11] the test system is Plasmodium falciparum Sir2 (PF13_0152, Sir2A). The experiment in a line: Plasmodium falciparum Sir2A binding compounds – biochemical, small-molecule microarray, 635 nm fluorescence, primary screen (AID 1098).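 Further: score merges spot fluorescence intensity with its signal-to-noise ratio.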 The note with it: fluorescence 635 nm, higher = more signal.
The nature of assay [12]: probe aDKK1 binding to arrayed compounds – biochemical, biotinylated probe, 635/667 nm fluorescence, primary screen (AID 1099).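 Further: score merges 667nm spot fluorescence with signal to noise across triplicate slides; reference of the scale not given here.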 The conditions noted are these: small-molecule microarray, higher = more signal.
Assay [13] in a line: probe aCHRDL2 binding to arrayed compounds – biochemical, biotinylated probe, 635/667 nm fluorescence, primary screen (AID 1100). The note with it: small-molecule microarray, higher = more signal.
Assay [14] in a line: change in splice reporter luminescence, either direction, cell-based, HEK293, spliceosome inhibition project, primary screen (AID 1101).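 Further: HEK293 cells carrying a splicing-competent luciferase reporter gene; test concentration not given here.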 The conditions noted are these: HEK293 splicing luciferase reporter, 24 h, higher = more signal, called active from +8 up or from −8 down. (In general: In a reporter assay the amount or activity of a reporter protein is the signal.)
In assay [15] the target is Fibroblast growth factor 10 (Homo sapiens) (UniProt O15520). The experiment in a line: compounds binding fibroblast growth factor 10 – biochemical, small-molecule microarray, 635 nm fluorescence, primary screen (AID 1102). The conditions noted are these: FGF10 binding, fluorescence 635 nm, higher = more signal.
Assay [16] has as its system glycogen synthase kinase-3 (GSK3A per assay name; protocol says GSK3B). Description: compounds binding glycogen synthase kinase-3 – biochemical, small-molecule microarray, 635 nm fluorescence, GSK3A, primary screen (AID 1103). Further: the record names both GSK3A and GSK3B. The conditions noted are these: fluorescence 635 nm, higher = more signal.
For assay [17], the target named is Epidermal growth factor receptor (Homo sapiens) (UniProt P00533). Description: compounds binding epidermal growth factor receptor – biochemical, small-molecule microarray, 635 nm fluorescence, primary screen (AID 1104).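 Further: score merges 667 nm emission intensity with spot signal to noise over triplicate slides.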 The note with it: EGFR binding, higher = more signal.
Assay [18] addresses Follistatin-related protein 3 (Homo sapiens) (UniProt O95633). The experiment in a line: compounds binding follistatin-related protein 3 – biochemical, small-molecule microarray, 635 nm fluorescence, primary screen (AID 1105).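 Further: score merges emission near 667 nm and signal to noise per printed spot across three slides.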 The conditions noted are these: FSTL3 binding, higher = more signal.
Assay [19] addresses Dickkopf-related protein 1 (Homo sapiens) (UniProt O94907). The experiment in a line: small molecules binding DKK1 protein – biochemical, small-molecule microarray, 635 nm fluorescence scan, primary screen (AID 1106).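 Further: score merges emission near 667 nm with signal to noise over three replicate slides.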 The conditions noted are these: higher = more signal.
The subject of assay [20] is Inhibin beta A chain (activin A). The experiment in a line: small molecules binding activin A – biochemical, small-molecule microarray, 635 nm fluorescence scan, primary screen (AID 1107).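 Further: mouse activin A protein probed at 4.33 µg/mL on printed slides; score merges bound-protein fluorescence near 667 nm with spot signal-to-noise.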 The note with it: INHBA, higher = more signal.

Sequence of Follistatin-related protein 3 (Homo sapiens) (O95633 whole entry, looked up): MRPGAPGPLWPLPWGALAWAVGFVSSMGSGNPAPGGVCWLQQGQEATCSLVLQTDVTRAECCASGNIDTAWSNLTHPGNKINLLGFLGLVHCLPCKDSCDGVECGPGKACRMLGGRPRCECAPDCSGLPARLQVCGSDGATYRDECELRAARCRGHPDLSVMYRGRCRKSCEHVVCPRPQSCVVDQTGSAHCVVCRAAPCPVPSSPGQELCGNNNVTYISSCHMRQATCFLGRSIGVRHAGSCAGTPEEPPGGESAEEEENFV
Sequence of Torsin-1A-interacting protein 2 (Homo sapiens) (Q8NFQ8 whole entry, looked up): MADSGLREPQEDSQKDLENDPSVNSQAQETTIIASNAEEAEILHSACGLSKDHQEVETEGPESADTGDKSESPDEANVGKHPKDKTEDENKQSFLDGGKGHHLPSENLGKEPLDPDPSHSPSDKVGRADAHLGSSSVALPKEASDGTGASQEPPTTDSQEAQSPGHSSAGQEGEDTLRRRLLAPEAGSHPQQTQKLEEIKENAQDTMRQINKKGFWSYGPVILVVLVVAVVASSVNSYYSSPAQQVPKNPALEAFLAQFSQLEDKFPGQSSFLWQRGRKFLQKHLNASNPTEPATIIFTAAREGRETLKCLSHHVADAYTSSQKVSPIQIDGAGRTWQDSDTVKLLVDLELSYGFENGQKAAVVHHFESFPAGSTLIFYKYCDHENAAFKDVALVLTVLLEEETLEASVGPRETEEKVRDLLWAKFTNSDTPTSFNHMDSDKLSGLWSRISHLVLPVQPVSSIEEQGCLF
Sequence of Neurogenic locus notch homolog protein 3 (Homo sapiens) (Q9UM47 whole entry, looked up): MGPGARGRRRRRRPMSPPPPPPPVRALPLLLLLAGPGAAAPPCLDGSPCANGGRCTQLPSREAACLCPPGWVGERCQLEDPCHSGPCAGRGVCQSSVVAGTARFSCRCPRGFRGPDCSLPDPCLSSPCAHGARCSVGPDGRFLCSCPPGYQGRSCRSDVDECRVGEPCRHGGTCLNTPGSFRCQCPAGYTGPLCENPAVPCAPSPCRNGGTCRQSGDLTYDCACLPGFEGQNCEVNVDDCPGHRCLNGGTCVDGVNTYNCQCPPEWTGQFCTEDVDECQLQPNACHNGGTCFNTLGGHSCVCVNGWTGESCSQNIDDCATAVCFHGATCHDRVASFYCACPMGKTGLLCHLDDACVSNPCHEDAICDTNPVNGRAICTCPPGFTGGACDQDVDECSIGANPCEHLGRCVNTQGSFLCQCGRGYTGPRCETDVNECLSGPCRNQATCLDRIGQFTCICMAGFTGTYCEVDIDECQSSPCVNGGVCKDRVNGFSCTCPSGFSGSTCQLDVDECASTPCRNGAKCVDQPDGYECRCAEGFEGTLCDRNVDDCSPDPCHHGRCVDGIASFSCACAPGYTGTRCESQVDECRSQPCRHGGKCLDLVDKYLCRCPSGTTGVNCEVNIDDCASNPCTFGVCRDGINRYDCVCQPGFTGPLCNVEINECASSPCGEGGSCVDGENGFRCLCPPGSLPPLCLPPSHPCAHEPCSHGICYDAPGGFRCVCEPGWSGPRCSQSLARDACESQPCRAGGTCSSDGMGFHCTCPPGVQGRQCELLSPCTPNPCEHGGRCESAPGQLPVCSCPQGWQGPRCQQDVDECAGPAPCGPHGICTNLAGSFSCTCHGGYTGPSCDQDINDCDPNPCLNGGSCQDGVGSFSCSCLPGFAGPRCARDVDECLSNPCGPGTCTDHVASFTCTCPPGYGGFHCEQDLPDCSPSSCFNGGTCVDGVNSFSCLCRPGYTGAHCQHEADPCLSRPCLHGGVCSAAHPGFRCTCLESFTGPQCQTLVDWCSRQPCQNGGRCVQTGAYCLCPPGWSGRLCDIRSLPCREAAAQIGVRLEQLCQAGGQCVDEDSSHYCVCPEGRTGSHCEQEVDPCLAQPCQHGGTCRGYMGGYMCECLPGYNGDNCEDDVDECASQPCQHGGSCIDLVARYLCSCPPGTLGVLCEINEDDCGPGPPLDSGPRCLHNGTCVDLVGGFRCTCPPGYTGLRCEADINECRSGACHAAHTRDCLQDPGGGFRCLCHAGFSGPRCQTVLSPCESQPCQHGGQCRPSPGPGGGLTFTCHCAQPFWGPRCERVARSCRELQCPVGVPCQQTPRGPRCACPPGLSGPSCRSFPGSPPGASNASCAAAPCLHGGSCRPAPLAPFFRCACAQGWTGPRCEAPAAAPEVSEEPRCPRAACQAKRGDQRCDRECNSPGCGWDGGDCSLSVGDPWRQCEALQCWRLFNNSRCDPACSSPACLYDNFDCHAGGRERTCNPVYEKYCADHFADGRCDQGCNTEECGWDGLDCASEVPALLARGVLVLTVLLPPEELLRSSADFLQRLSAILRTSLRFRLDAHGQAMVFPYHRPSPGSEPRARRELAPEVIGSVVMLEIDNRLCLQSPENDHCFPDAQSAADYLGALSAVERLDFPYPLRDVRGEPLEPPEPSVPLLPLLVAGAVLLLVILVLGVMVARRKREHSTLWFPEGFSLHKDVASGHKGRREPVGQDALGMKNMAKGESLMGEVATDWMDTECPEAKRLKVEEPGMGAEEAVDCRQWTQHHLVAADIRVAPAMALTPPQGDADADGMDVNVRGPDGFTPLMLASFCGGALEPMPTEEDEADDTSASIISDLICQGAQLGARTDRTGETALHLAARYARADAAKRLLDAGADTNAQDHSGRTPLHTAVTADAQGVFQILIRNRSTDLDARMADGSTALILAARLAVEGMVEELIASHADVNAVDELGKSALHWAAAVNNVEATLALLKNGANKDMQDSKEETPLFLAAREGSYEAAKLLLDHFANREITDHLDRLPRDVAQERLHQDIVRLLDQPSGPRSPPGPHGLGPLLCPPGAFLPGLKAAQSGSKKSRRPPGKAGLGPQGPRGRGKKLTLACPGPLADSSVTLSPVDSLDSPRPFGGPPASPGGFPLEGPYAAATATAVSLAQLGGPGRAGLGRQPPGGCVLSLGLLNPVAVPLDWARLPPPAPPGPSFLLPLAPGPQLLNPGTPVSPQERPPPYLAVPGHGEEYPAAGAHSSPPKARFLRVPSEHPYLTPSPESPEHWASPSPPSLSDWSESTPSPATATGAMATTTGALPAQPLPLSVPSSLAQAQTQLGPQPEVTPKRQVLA
Sequence of Fibroblast growth factor 10 (Homo sapiens) (O15520 whole entry, looked up): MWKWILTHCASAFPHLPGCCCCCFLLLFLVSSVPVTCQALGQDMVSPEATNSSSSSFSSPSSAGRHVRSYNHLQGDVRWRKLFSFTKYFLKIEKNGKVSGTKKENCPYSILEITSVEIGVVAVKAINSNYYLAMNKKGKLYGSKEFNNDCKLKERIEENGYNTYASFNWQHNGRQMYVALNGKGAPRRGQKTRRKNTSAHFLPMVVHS
Sequence of Epidermal growth factor receptor (Homo sapiens) (P00533 whole entry, looked up): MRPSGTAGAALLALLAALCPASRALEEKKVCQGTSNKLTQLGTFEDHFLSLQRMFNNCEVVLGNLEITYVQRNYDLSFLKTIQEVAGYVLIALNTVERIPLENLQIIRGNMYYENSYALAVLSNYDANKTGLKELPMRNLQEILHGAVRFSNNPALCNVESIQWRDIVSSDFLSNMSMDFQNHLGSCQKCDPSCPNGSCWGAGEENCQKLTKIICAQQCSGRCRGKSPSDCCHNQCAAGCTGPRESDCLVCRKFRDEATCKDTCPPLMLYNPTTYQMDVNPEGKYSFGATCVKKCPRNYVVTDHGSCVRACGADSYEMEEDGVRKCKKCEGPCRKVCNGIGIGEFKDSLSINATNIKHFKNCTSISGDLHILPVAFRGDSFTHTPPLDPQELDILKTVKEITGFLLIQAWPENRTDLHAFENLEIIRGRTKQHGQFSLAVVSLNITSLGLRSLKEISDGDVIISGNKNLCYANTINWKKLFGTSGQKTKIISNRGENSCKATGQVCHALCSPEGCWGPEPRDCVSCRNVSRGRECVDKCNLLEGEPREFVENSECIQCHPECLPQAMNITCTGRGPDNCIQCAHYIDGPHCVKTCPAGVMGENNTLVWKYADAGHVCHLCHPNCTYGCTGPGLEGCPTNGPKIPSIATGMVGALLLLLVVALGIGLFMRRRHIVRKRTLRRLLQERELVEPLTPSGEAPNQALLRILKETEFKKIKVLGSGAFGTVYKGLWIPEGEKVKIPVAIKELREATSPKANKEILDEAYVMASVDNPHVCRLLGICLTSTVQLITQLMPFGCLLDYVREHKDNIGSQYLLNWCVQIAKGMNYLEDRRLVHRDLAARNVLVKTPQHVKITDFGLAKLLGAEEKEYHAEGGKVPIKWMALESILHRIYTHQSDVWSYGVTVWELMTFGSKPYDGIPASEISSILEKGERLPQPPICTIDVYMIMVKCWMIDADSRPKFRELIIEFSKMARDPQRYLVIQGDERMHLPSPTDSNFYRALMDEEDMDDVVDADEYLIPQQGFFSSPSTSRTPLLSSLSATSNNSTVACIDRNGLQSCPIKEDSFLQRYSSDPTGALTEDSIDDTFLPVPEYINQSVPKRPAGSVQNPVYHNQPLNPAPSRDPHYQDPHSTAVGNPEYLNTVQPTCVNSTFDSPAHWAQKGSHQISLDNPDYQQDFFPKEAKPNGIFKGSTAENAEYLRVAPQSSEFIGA
Sequence of Dickkopf-related protein 1 (Homo sapiens) (O94907 whole entry, looked up): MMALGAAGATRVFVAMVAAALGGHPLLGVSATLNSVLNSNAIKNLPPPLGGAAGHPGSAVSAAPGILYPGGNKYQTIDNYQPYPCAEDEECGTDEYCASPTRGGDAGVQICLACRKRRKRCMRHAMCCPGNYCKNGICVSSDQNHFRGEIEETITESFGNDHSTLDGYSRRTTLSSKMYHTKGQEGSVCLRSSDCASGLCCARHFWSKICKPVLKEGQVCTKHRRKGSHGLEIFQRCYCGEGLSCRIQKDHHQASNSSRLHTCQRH

For the compound `CCCCC(CC)C(O)C1C=CC2C(=O)N(c3ccccc3)C(=O)C2N1Nc1ccccc1F` (stereo not given), the composite z-score in assay [1] is 1.53; in assay [5], 2.64; in assay [7], 0.222; in [8], 0.0782; in assay [9], 0.822; in [10] it was -0.162. In addition, the composite z-score in [11] is 1.02; in assay [12], 0.36; in assay [13] it was 0.852; in [15], 0.944; in [16], 1.23; in [17] it was -0.187. In addition, the composite z-score in [18] is 0.517; in assay [19] it was -0.505; in [20], 0.744. The z-score in assay [2] was -0.802 (inactive); in assay [3] it was 1.53 (inactive); in assay [4] it was 0.314 (inactive); in assay [6], 0.379 (inactive); in assay [14], -0.561 (inactive).
On to `CCCC=C(CCC)[C@@H](NS(=O)(=O)c1ccc(C(F)(F)F)cc1)c1ccccc1`, for which the composite z-score in assay [1] was 0.907; in [5], 1.41; in [7], 0.0749; in assay [8], -0.0917; in [9], 0.275; in [10] it was -0.0415. For the same compound, the composite z-score in assay [11] was 0.156; in assay [12], -0.001; in assay [13], 0.614; in assay [15] it was 0.0772; in [16], 0.571; in assay [17] it was -0.585. Besides, the figures for the composite z-score in assay [18], in assay [19] and in assay [20] were -0.143, -0.61 and 0.388, respectively. Besides, the z-score is 1.22 (inactive) in assay [2]; 1.46 (inactive) in assay [3]; 3.03 (inactive) in assay [4]; -1.74 (inactive) in assay [6]; -0.172 (inactive) in assay [14].
Turning to `C=CCNC(=O)[C@@H]1[C@H]2C(=O)O[C@H](c3ccccc3)[C@H](c3ccccc3)N2[C@H](c2ccccc2OCCO)[C@@]12C(=O)N(C(=O)OCCOC)c1ccc(C#CC3(O)CCCCCC3)cc12`, the composite z-score was 1.56 in assay [1]; 2.86 in [5]; -0.0146 in [7]; 1.02 in assay [8]; 1.1 in assay [9]; -0.0177 in [10]. Moreover, the composite z-score is 1.17 in assay [11]; 0.0347 in [12]; 0.31 in assay [13]; 0.87 in assay [15]; 1.3 in assay [16]; 0.598 in [17]. In addition, the composite z-score in assay [18] came out at 1.36; in assay [19], 0.579; in assay [20] it was 1.13. Besides, the z-score was 0.0171 (inactive) in assay [2]; -0.0365 (inactive) in [3]; 5.23 (inactive) in [4]; 1.41 (inactive) in [6]; -0.692 (inactive) in assay [14].
As for `C#Cc1cc2ccccc2oc1=O`, the composite z-score in assay [1] is 0.914; in assay [5], 0.969; in assay [7], -0.313; in [8], -2.71; in assay [9] it was -1.32; in assay [10], -0.325. Also, the composite z-score is 0.253 in assay [11]; -0.265 in assay [12]; 0.256 in assay [13]; -0.347 in assay [15]; -0.748 in assay [16]; -2.35 in assay [17]. For the same compound, the results for the composite z-score in assay [18], in assay [19] and in [20] were -2.4, -1.87 and -1.73, respectively. Moreover, the z-score in assay [2] was -1.81 (inactive); in [3], -7.83 (inactive); in [4], -1.11 (inactive); in assay [6], -1.45 (inactive); in assay [14], 3.33 (inactive).
Regarding `CCOC(=O)C1=C[C@@H](C(C)(C)C)N(S(=O)(=O)c2ccc(C)cc2)[C@H]1c1cccc2ccccc12`, the composite z-score in assay [1] is 0.735; in assay [5], 2.36; in assay [7], -0.034; in assay [8] it was 0.171; in assay [9], 1.09; in [10] it was -0.0828. Also, the composite z-score in assay [11] was 0.462; in assay [12] it was 0.166; in assay [13], 0.562; in assay [15], 0.242; in [16] it was 0.936; in assay [17], -0.138. Further, the composite z-score in [18] is 0.7; in assay [19], -0.412; in assay [20], 0.997. The z-score was 2.23 (inactive) in [2]; 2.75 (inactive) in assay [3]; 2.97 (inactive) in [4]; -0.296 (inactive) in [6]; -0.134 (inactive) in assay [14].
